Structures can show the parent of a compound that is named as a salt.
Tests used:
Details in all cases: 20 µM
[1] = tested on: Salmonella enterica typhimurium; experiment: growth AUC normalised to DMSO control (fraction of control); higher = less growth inhibition, active = hit call of the paper
Summary of the method: (§1)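 For the AUC endpoint, growth curves were integrated by the trapezoidal rule up to the exponential-to-stationary transition and normalised to DMSO controls on the same plate. The curves came from OD578 readings taken hourly for 24 h, in three biological replicates. Pathogens had been passaged anaerobically twice and inoculated at an OD578 of 0.01 into pre-reduced mGAM plates carrying 20 μM compound and 1% DMSO, sealed with breathable membranes. Medium for Haemophilus parainfluenzae also contained hemin and NAD.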

[2] = tested on: Shigella flexneri; experiment: as above
Summary of the method: as §1

[3] = tested on: Vibrio cholerae; experiment: as above
Summary of the method: as §1

[4] = tested on: Yersinia pseudotuberculosis; experiment: as above
Summary of the method: as §1

[5] = tested on: P. vulgatus RND KO; experiment: growth AUC normalised to DMSO control (median) (fraction of control); higher = less growth inhibition, active = hit call of the paper
Summary of the method: (§2)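 Area under the growth curve, calculated by the trapezoidal rule up to entry into stationary phase, was normalised to vehicle wells on the same plate. Strains had been passaged twice overnight without oxygen and then grown in mGAM in 96-well plates from OD578 0.01, each with an approved-drug library compound at 20 μM in 1% DMSO. OD578 was read hourly over 24 h in an anaerobic incubator, and the median of three biological replicates is given.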

[6] = tested on: P. vulgatus WT; experiment: as above
Summary of the method: as §2

[7] = tested on: S. enterica typhimurium WT; experiment: as above
Summary of the method: as §2

[8] = tested on: S. enterica typhimurium tolC KO; experiment: as above
Summary of the method: as §2

Measured: growth AUC normalised to DMSO control
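Wherever growth AUC normalised to DMSO control (median) is given: active when median AUC fell below 0.1.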

CC[N+](C)(C)Cc1ccccc1Br [Bretylium tosylate]
inactive: [1] 1 | [2] 1.01 | [3] 1.02 | [4] 1.02 | [5] 0.995 | [6] 1.03 | [7] 1 | [8] 0.999

CN[C@@H]1[C@H](O)[C@H](NC)[C@H]2O[C@@]3(O)C(=O)C[C@@H](C)O[C@H]3O[C@@H]2[C@H]1O [Spectinomycin dihydrochloride]
inactive: [2] 1.01 | [3] 1.02 | [5] 1.01 | [6] 1 | [7] 0.961 | [8] 0.871
active: [1] 0.896 | [4] 0.933

NC(=O)NC1NC(=O)NC1=O (stereo not drawn) [Allantoin]
inactive: [1] 1 | [2] 0.996 | [3] 1.05 | [4] 0.989 | [5] 0.999 | [6] 1.01 | [7] 0.994 | [8] 0.998

Cc1cc(C)nc(NS(=O)(=O)c2ccc(N)cc2)n1 [Sulfamethazine sodium salt]
inactive: [1] 0.985 | [2] 0.986 | [3] 0.982 | [4] 1.01 | [5] 0.996 | [6] 0.988 | [7] 0.992 | [8] 1.01

CN(C)CCN(Cc1ccc(Cl)cc1)c1ccccn1 [Chloropyramine hydrochloride]
inactive: [1] 0.97 | [2] 1.03 | [3] 0.977 | [4] 1.02 | [5] 1.07 | [6] 1.05 | [7] 0.988 | [8] 0.953

CN(C)CCC(c1ccccc1)c1ccccn1 (stereo not drawn) [Pheniramine maleate]
inactive: [1] 0.996 | [2] 1.04 | [3] 0.997 | [4] 1.01 | [5] 1.01 | [6] 1.02 | [7] 0.999 | [8] 1.01

NS(=O)(=O)c1cc(Cl)c(Cl)c(S(N)(=O)=O)c1 [Dichlorphenamide]
inactive: [1] 1.01 | [2] 1.06 | [3] 1.07 | [4] 1.02 | [5] 1.05 | [6] 1.04 | [7] 0.995 | [8] 1.01

O=C1NCCN1c1ncc([N+](=O)[O-])s1 [Niridazole]
inactive: [4] 0.93
active: [1] 0.0187 | [2] 0.204 | [3] 0.036 | [5] 0.00953 | [6] 0.00802 | [7] 0.0321 | [8] 0.0104

CCCCN(CCCC)CCC(O)c1cc2c(Cl)cc(Cl)cc2c2cc(C(F)(F)F)ccc12 (stereo not drawn) [Halofantrine hydrochloride]
inactive: [1] 0.944 | [2] 1.04 | [3] 1.06 | [4] 1.03 | [5] 1.06 | [6] 1.11 | [7] 1.02 | [8] 1.01

CN(C)C(=O)C(CCN1CCC(O)(c2ccc(Cl)cc2)CC1)(c1ccccc1)c1ccccc1 [Loperamide hydrochloride]
inactive: [1] 0.997 | [2] 0.972 | [3] 0.981 | [4] 0.988 | [5] 1 | [6] 1.01 | [7] 1 | [8] 0.987

Cc1ccc(NC(=O)c2ccc(CN3CCN(C)CC3)cc2)cc1Nc1nccc(-c2cccnc2)n1 [Imatinib]
inactive: [1] 1.03 | [2] 1.06 | [3] 1.12 | [4] 0.991 | [5] 1.12 | [6] 1.09 | [7] 1.03 | [8] 0.259

CCCc1nc(C)c2c(=O)nc(-c3cc(S(=O)(=O)N4CCN(CC)CC4)ccc3OCC)[nH]n12 [Vardenafil]
inactive: [1] 1.01 | [2] 1 | [3] 1.01 | [4] 1.01 | [5] 1.01 | [6] 1.01 | [7] 0.983 | [8] 0.984

CNCCC=C1c2ccccc2C=Cc2ccccc21 [Norcyclobenzaprine]
inactive: [1] 0.983 | [2] 0.935 | [3] 0.888 | [4] 0.996 | [5] 0.943 | [6] 0.926 | [7] 0.994 | [8] 0.968

Cc1ccc(C)c(OCCCC(C)(C)C(=O)O)c1 [Gemfibrozil]
inactive: [1] 0.997 | [2] 0.972 | [3] 0.983 | [4] 1 | [5] 0.969 | [6] 0.972 | [7] 1 | [8] 0.977

C#CCN(C)CCCOc1ccc(Cl)cc1Cl [Clorgyline hydrochloride]
inactive: [1] 0.966 | [2] 0.955 | [4] 0.994 | [5] 0.999 | [6] 1.01 | [7] 0.976 | [8] 0.93
active: [3] 0.862

CN(C)c1ccc(O)c2c1C[C@H]1C[C@H]3[C@H](N(C)C)C(=O)C(C(N)=O)=C(O)[C@@]3(O)C(=O)C1=C2O [Minocycline hydrochloride]
active: [1] 0.00774 | [2] 0.0229 | [3] 0.0305 | [4] 0.0367 | [5] 0.0156 | [6] 0.0185 | [7] 0.0116 | [8] 0.00184

Nc1ccc(C(=O)O)c(O)c1 [Aminosalicylic acid]
inactive: [1] 1.03 | [2] 1.01 | [3] 0.988 | [4] 0.962 | [5] 1.02 | [6] 1 | [7] 1.01 | [8] 1.01

Nc1ccn([C@@H]2O[C@H](CO)[C@@H](O)[C@@H]2O)c(=O)n1 [Cytarabine]
inactive: [1] 1 | [2] 0.998 | [3] 1 | [4] 0.986 | [5] 0.993 | [6] 0.989 | [7] 0.998 | [8] 0.997

Cc1ccnc(NS(=O)(=O)c2ccc(N)cc2)n1 [Sulfamerazine]
inactive: [1] 0.973 | [2] 1.03 | [3] 0.977 | [4] 1.01 | [5] 0.988 | [6] 1.01 | [7] 0.986 | [8] 0.998

CCCCOC(=O)c1ccc(N)cc1 [Butamben]
inactive: [1] 0.994 | [2] 0.995 | [3] 0.989 | [4] 0.937 | [5] 1.03 | [6] 1.03 | [7] 0.998 | [8] 1.01

COCC(=O)Nc1c(I)c(C(=O)NCC(O)CO)c(I)c(C(=O)N(C)CC(O)CO)c1I (stereo not drawn) [Iopromide]
inactive: [1] 1 | [2] 1.03 | [3] 1.06 | [4] 1.02 | [5] 1.05 | [6] 1.05 | [7] 1.02 | [8] 1.01

O=C(NCCO[N+](=O)[O-])c1cccnc1 [Nicorandil]
inactive: [1] 0.995 | [2] 0.99 | [3] 0.991 | [4] 0.999 | [5] 0.986 | [6] 0.996 | [7] 1.01 | [8] 1.01

O=C(O)COCCN1CCN(C(c2ccccc2)c2ccc(Cl)cc2)CC1 (stereo not drawn) [Cetirizine dihydrochloride]
inactive: [1] 1 | [2] 0.994 | [3] 0.988 | [4] 0.981 | [5] 1 | [6] 1.01 | [7] 1.01 | [8] 0.994

COc1ccc2[nH]cc(CCNC(C)=O)c2c1 [Melatonin]
inactive: [1] 0.987 | [2] 0.972 | [3] 0.997 | [4] 0.992 | [5] 0.988 | [6] 1 | [7] 0.996 | [8] 0.996

OCC(O)CN1CCN(c2ccccc2)CC1 (stereo not drawn) [Dropropizine]
inactive: [1] 1.02 | [2] 1.06 | [3] 1.04 | [4] 1.01 | [5] 1.05 | [6] 1.06 | [7] 0.991 | [8] 0.981

O=C1c2c(O)cccc2Cc2cccc(O)c21 [Anthralin]
inactive: [1] 1.02 | [2] 0.987 | [3] 1.03 | [4] 1.02 | [5] 0.861 | [6] 0.834 | [7] 0.989 | [8] 0.985

Cc1ccccc1C(OCCN(C)C)c1ccccc1 (stereo not drawn) [Orphenadrine hydrochloride]
inactive: [1] 1 | [2] 1.02 | [3] 1.02 | [4] 0.992 | [5] 1.01 | [6] 0.992 | [7] 0.983 | [8] 0.958

CN1CCN(C2=Nc3ccccc3Oc3ccc(Cl)cc32)CC1 [Loxapine succinate]
inactive: [1] 1 | [2] 0.992 | [3] 0.907 | [4] 1.01 | [5] 0.612 | [6] 0.478 | [7] 1.01 | [8] 0.96

O=C(CCCN1CCC(O)(c2ccc(Cl)cc2)CC1)c1ccc(F)cc1 [Haloperidol]
inactive: [1] 0.976 | [2] 0.966 | [3] 0.97 | [4] 0.966 | [5] 0.965 | [6] 0.963 | [7] 0.998 | [8] 0.962

CC=C(C)C(=O)OC1C(OC(C)=O)C2(CO)C(O)CC3(C)C(=CCC4C5(C)CCC(OC6OC(C(=O)O)C(OC7OC(CO)C(O)C(O)C7O)C(O)C6OC6OC(CO)C(O)C(O)C6O)C(C)(CO)C5CCC43C)C2CC1(C)C (stereo not drawn) [Beta-Escin]
inactive: [1] 0.997 | [2] 1 | [3] 0.995 | [4] 0.999 | [5] 0.998 | [6] 0.981 | [7] 0.977 | [8] 1

C[C@]12CC[C@@H]3c4ccc(O)cc4CC[C@H]3[C@@H]1CCC2=O [Estrone]
active: [3] 0.0258
inactive: [1] 0.984 | [2] 0.96 | [4] 0.975 | [5] 0.977 | [6] 0.964 | [7] 0.999 | [8] 0.974

Source: the supplement of paper PMC12350171
